Assay results from PubChem BioAssay AID492993 (Johns Hopkins Ion Channel Center, 2010).
The whole screen tested about 4,900 compounds, of which about 200 (4.1%) were called active.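 The calls were made as follows: active = thallium signal drop more than 5 SD beyond the mean of the no-compound control wells, seen in both duplicate plates; inactive = the rest.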 The entries come from a sample that favours actives as a whole.

Each molecule was assayed against Inward rectifier potassium channel 2 (Mus musculus) (UniProt P35561) (assay: off-target Kir2.1 potassium flux block – cell-based, HEK293, thallium flux, selectivity assay for KCNK9 modulator project, confirmation (AID 492993;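 as to inhibition: signal is fluorescence rise after thallium addition divided by baseline fluorescence; plate controls were assay buffer only for no effect and full block by chlorpromazine control for full effect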)). Conditions: Kir2.1 cells, FluxOR thallium flux fluorescence, at 10 µM; hits give high values.
Inward rectifier potassium channel 2 (Mus musculus), sequence (P35561 whole entry, looked up): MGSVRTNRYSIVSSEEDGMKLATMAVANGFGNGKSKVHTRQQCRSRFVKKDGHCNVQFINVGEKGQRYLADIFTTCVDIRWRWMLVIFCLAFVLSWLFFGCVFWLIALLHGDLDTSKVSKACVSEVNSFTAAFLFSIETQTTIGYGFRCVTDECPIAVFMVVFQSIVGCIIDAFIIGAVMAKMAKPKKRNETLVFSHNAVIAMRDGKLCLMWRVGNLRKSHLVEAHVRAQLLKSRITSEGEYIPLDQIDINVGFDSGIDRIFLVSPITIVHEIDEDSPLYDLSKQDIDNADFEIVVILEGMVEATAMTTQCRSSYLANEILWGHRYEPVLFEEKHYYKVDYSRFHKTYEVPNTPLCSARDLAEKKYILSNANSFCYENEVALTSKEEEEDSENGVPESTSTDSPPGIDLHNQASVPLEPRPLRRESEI
`CCCCCCCCCCCCn1ccc(=N)cc1` was tested, and the inhibition was 75% (active). For `CC(C)(C)c1ccc(CN2C(=O)CN=C(c3ccccc3)c3ccccc32)cc1`, the inhibition was “inactive”. With `CCOC(=O)C1SC2(C(F)(F)C(F)F)CC1(O)c1c(c(OC)c3occc3c1OC)O2` (stereo not given) the inhibition was “inactive”. In the case of `CC(C)(C)c1ccc(OC(=O)N2CCCCC2)cc1`, the inhibition is reported as “inactive”. With `CCCCCCN=C(CC)c1c(O)n(CCCC)c(=O)[nH]c1=O` the inhibition was “inactive”.
